Laboratory results from PubChem BioAssay.
Where “and” joins values, the source holds several entries; their conditions need not be identical. Identical values can stand only once.

test: sensitizers of A549 cells to miR-34 induction, primary screen, imaging, A549 dox-inducible miR-34, nuclei and caspase counts (AID 1347080); conditions: A549 miR-34 inducible, Hoechst nuclei count, 48 h; measured here: total cells with miR-34 induction; stronger effect = lower value; further: test concentration not given here

Compound | cell count
CC(C)c1c(C(=O)Nc2ccccc2)c(-c2ccccc2)c(-c2ccc(F)cc2)n1CC[C@@H](O)C[C@@H](O)CC(=O)O | 5410
CC(C)(C)CC(C)(C)c1ccc(OCCOCC[N+](C)(C)Cc2ccccc2)cc1 | 2760 and 5310 and 8060
CN1[C@@H]2CC(OC(=O)[C@H](CO)c3ccccc3)C[C@H]1[C@@H]1O[C@@H]12 (stereo not given in full) | 8470 and 8340 and 9610
CC(C)n1c(/C=C/[C@@H](O)C[C@@H](O)CC(=O)O)c(-c2ccc(F)cc2)c2ccccc21 | 1760 and 2100
CN(C)C(=N)N=C(N)N | 7440 and 12900 and 10500
O=C(O)c1cn(C2CC2)c2cc(N3CCNCC3)c(F)cc2c1=O | 9200 and 10000 and 9070
COc1ccc(-c2nc3ccc(C4=NNC(=O)CC4C)cc3[nH]2)cc1 (stereo not given) | 5650
CS(=O)(=O)c1ccc([C@@H](O)[C@@H](CF)NC(=O)C(Cl)Cl)cc1 | 8300 and 9020
C[C@@H](O[C@H]1OCCN(Cc2n[nH]c(=O)[nH]2)[C@H]1c1ccc(F)cc1)c1cc(C(F)(F)F)cc(C(F)(F)F)c1 | 9050
NCCCC(O)(P(=O)(O)O)P(=O)(O)O | 8960 and 12100 and 9780
CC1(C)[C@H](C(=O)O)N2C(=O)C[C@H]2S1(=O)=O | 7470 and 7970 and 9900
O=C(O)CCn1c2c(c3ccccc31)C[C@H](NS(=O)(=O)c1ccc(F)cc1)CC2 | 5630

same assay, conditions: A549 miR-34 inducible, Hoechst nuclei count, 48 h; measured here: total cells without miR-34 induction

Compound | cell count
CC(C)c1c(C(=O)Nc2ccccc2)c(-c2ccccc2)c(-c2ccc(F)cc2)n1CC[C@@H](O)C[C@@H](O)CC(=O)O | 4270
CC(C)(C)CC(C)(C)c1ccc(OCCOCC[N+](C)(C)Cc2ccccc2)cc1 | 3460 and 6450 and 10500
C[N+]1(C)CCC(OC(=O)C(O)(c2ccccc2)C2CCCC2)C1 (stereo not given) | 11400 and 10400 and 13800
CN1[C@@H]2CC(OC(=O)[C@H](CO)c3ccccc3)C[C@H]1[C@@H]1O[C@@H]12 (stereo not given in full) | 10000 and 9330 and 11300
CC(C)n1c(/C=C/[C@@H](O)C[C@@H](O)CC(=O)O)c(-c2ccc(F)cc2)c2ccccc21 | 1610 and 1940
CN(C)C(=N)N=C(N)N | 8950 and 13500 and 10900
O=C(O)c1cn(C2CC2)c2cc(N3CCNCC3)c(F)cc2c1=O | 10300 and 13000 and 10800
COc1ccc(-c2nc3ccc(C4=NNC(=O)CC4C)cc3[nH]2)cc1 (stereo not given) | 6230
CS(=O)(=O)c1ccc([C@@H](O)[C@@H](CF)NC(=O)C(Cl)Cl)cc1 | 8980 and 9620
C[C@@H](O[C@H]1OCCN(Cc2n[nH]c(=O)[nH]2)[C@H]1c1ccc(F)cc1)c1cc(C(F)(F)F)cc(C(F)(F)F)c1 | 9430
NCCCC(O)(P(=O)(O)O)P(=O)(O)O | 6340 and 13900 and 11300
CC1(C)[C@H](C(=O)O)N2C(=O)C[C@H]2S1(=O)=O | 7550 and 9000 and 11200
O=C(O)CCn1c2c(c3ccccc31)C[C@H](NS(=O)(=O)c1ccc(F)cc1)CC2 | 5850
